The nature of experiment [1]: E. coli DRC41 culture turbidity changes, primary screen, E. coli filamentation inducer project, strain DRC41, OD650, 48 h (AID 1152).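 Also: E. coli MC1000 strain DRC41 lacking acrAB efflux pump and sulA.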 To be noted: E. coli DRC41 (acrAB sulA), higher = more signal, called active from +8 up or from −8 down.
The nature of experiment [2]: small-molecule binders of probe aLefty1, primary screen, biochemical, small-molecule microarray, 635/667 nm fluorescence (AID 1153).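 Also: score merges spot fluorescence with signal-to-noise ratio from the scanned slide images.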 To be noted: higher = more signal.
Experiment [3] can be described thus: PSAC antagonists in infected red cells, primary screen, cell-based, P. falciparum Indochina, OD700, 1 h (AID 1154). To be noted: P. falciparum Indochina infected RBC osmotic lysis, higher = more signal, called active from +8 up or from −8 down.
Experiment [4] is described as follows: PSAC antagonists in infected red cells, primary screen, cell-based, P. falciparum Indochina, OD700, 2 h (AID 1155).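 Also: lysis reports solute entry through the parasite surface anion channel PSAC; channel blockers reduce lysis of infected cells.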 As to conditions: P. falciparum Indochina infected erythrocytes, osmotic lysis OD700; higher = more signal, called active from +8 up or from −8 down.
Experiment [5] in a line: osmotic lysis modulators in infected erythrocytes, primary screen, PSAC antagonist project, cell-based, P. falciparum Indochina, OD700, 3 h (AID 1156). To be noted: higher = more signal, called active from +8 up or from −8 down.
The nature of experiment [6]: PSAC antagonists in infected red cells, primary screen, cell-based, P. falciparum Indochina, OD700, 18 h (AID 1157). As to conditions: P. falciparum Indochina infected erythrocytes, osmotic lysis OD700, 18 h; higher = more signal, called active from +8 up or from −8 down.
Experiment [7] in a line: modulators of S6 phosphorylation in cells, primary screen, cell-based, A549, cytoblot, luminescence, serum-stimulated (AID 1158).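 Also: serum-stimulated A549 lung adenocarcinoma cells; signal is phosphorylated S6 detected by cytoblot immunostaining with HRP secondary.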 As to conditions: A549 phospho-S6 cytoblot, 5 h, higher = more signal.
In experiment [8] the target is NADPH oxidase 2 (Homo sapiens) (UniProt P04839). Description: NOX2-dependent H2O2 signal modulators, primary screen, NOX inhibitor project, cell-based, HEK293-NOX2, PMA-stimulated, Amplex Red fluorescence (AID 1159). Also: test concentration not given here. As to conditions: 45 min, higher = more signal, called active from +8 up or from −8 down.
Chain of NADPH oxidase 2 (Homo sapiens) (P04839 whole entry, looked up): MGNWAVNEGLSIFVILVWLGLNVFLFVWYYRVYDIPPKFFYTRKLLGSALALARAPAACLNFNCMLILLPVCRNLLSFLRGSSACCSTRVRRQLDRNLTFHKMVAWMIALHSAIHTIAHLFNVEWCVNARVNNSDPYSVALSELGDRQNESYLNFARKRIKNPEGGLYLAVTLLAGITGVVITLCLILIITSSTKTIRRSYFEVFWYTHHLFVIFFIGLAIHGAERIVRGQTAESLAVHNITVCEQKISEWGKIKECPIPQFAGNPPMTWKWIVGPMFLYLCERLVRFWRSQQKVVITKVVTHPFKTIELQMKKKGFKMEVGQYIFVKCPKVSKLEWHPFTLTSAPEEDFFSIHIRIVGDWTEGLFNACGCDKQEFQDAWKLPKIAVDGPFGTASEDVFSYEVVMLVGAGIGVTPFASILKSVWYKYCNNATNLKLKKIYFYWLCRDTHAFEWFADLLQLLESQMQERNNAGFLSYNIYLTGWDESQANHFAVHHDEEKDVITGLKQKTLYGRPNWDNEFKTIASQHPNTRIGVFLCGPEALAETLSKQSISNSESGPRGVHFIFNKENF
In experiment [9] the target is NADPH oxidase 4 (Homo sapiens) (UniProt Q9NPH5). The experiment can be described thus: NOX4-dependent H2O2 signal modulators, primary screen, NOX inhibitor project, cell-based, HEK293-NOX4, tetracycline-induced, Amplex Red fluorescence (AID 1160). As to conditions: 45 min, higher = more signal, called active from +8 up or from −8 down.
Chain of NADPH oxidase 4 (Homo sapiens) (Q9NPH5 whole entry, looked up): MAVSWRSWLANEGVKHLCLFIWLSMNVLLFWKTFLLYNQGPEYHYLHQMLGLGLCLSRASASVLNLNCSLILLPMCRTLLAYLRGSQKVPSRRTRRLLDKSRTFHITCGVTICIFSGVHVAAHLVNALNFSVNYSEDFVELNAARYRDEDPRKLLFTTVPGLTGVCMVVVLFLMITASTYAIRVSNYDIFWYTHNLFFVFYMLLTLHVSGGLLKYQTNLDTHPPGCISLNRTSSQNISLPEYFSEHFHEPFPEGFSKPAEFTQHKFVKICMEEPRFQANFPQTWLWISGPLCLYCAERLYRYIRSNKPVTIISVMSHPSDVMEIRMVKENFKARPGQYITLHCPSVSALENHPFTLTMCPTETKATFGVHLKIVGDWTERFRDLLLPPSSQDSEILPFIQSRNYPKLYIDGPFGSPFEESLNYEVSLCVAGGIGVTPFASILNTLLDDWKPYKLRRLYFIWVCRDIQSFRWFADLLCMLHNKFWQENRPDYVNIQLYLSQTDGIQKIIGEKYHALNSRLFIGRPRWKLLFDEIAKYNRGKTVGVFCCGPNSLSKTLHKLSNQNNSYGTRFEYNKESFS
The target of experiment [10] is NADPH oxidase 5 (Homo sapiens) (UniProt Q96PH1). The experiment can be described thus: NOX5-dependent H2O2 signal modulators, primary screen, NOX inhibitor project, cell-based, HEK293-NOX5, Amplex Red fluorescence (AID 1161). As to conditions: HEK293-NOX5, ionomycin, 45 min, higher = more signal.
Chain of NADPH oxidase 5 (Homo sapiens) (Q96PH1 whole entry, looked up): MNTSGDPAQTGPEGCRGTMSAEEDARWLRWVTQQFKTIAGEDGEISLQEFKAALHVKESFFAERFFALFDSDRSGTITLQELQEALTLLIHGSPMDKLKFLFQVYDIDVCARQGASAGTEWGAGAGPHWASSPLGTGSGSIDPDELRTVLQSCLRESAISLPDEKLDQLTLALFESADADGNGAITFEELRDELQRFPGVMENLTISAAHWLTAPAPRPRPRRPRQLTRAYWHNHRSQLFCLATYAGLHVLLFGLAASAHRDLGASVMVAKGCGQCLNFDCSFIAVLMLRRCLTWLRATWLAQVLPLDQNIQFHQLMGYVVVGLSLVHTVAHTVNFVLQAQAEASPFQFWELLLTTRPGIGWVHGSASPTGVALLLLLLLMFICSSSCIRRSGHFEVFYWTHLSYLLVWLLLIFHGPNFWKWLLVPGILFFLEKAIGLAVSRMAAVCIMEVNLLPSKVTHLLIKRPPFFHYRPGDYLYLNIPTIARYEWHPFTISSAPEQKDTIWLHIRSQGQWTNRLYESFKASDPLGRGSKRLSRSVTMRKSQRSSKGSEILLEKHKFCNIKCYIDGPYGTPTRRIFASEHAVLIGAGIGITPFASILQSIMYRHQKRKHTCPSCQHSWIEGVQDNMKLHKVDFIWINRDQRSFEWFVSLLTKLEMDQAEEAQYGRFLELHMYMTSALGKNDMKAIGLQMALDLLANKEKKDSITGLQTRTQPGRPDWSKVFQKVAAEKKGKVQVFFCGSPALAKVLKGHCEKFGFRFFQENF
Experiment [11] is described as follows: A549 cell viability effects, profiling panel, calcein-AM fluorescence, 48 h, basal (AID 1162). Also: test concentration not given here. As to conditions: higher = more signal.
A short description of experiment [12]: adipocyte viability effects, profiling panel, cell-based, 3T3-L1 adipocytes, calcein-AM fluorescence, 48 h, basal (AID 1163). Also: test concentration not given here. To be noted: 3T3-L1 adipocytes viability, higher = more signal.
A short description of experiment [13]: HepG2 cell viability effects, profiling panel, calcein-AM fluorescence, 48 h, basal (AID 1164). Also: test concentration not given here. As to conditions: higher = more signal.
Experiment [14] in a line: MM1S cell viability effects, profiling panel, calcein-AM fluorescence, 48 h, basal (AID 1165).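 Also: viability of MM1S multiple myeloma cells under basal unstimulated conditions; test concentration not given here.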 As to conditions: higher = more signal.
A short description of experiment [15]: basal RPMI8226 viability, no added stimulus, profiling panel, cell-based, calcein-AM fluorescence, 48 h, PK04 Diversity Set (AID 1166).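 Also: cells grown under basal conditions without added stimulus; test concentration not given here.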 As to conditions: RPMI8226 myeloma viability, higher = more signal.
The nature of experiment [16]: basal HepG2 mitochondrial membrane potential changes, profiling panel, cell-based, JC-1 fluorescence, 24 h, 100 nL compound (AID 1167). Also: test concentration not given here. As to conditions: higher = more signal.
The nature of experiment [17]: basal 3T3-L1 adipocyte mitochondrial potential changes, profiling panel, cell-based, JC-1 fluorescence, 3T3-L1 adipocytes, 24 h, 100 nL compound (AID 1168). Also: test concentration not given here. To be noted: JC-1 mitochondrial fluorescence, higher = more signal, called active from +8 up or from −8 down.
The nature of experiment [18]: basal RPMI8226 mitochondrial membrane potential changes, profiling panel, cell-based, JC-1 fluorescence, 24 h, 100 nL compound (AID 1169). Also: test concentration not given here. As to conditions: RPMI8226 myeloma, JC-1 mitochondrial potential fluorescence, higher = more signal.
Experiment [19] can be described thus: basal MM1S mitochondrial membrane potential changes, profiling panel, cell-based, JC-1 fluorescence, 24 h, 100 nL compound (AID 1170). Also: test concentration not given here. As to conditions: higher = more signal.
Experiment [20] is described as follows: A549 lung cancer cell viability effects, profiling panel, resazurin fluorescence, 24 h, PK04 Diversity Set (AID 1171). Also: test concentration not given here. To be noted: higher = more signal, called active from +8 up or from −8 down.

The source made the active and inactive calls.

`CC(C)(C)OC(=O)CC[C@@]1(C(=O)N2CCOCC2)N=C(c2ccc(OCCCO)cc2)O[C@@H]1c1ccccc1N=[N+]=[N-]`: the z-score in experiment [1] was 1.96 (inactive); in experiment [3] it was 30.9 (active); in experiment [4] it was 28.1 (active); in experiment [5], 1.09 (inactive); in experiment [6], 7.36 (inactive); in experiment [7] it was -0.242. Also, the z-score in experiment [8] was -3.49 (inactive); in experiment [9] it was 0.71 (inactive); in experiment [10], -2.04; in [11], 0.962; in [12] it was 0.122; in experiment [13] it was 0.169. Also, the z-score in [14] is -0.49; in experiment [15], 0.338; in experiment [16], 2.09; in [17], 5.5 (inactive); in [18], -0.499; in experiment [19], -1.03. Also, the z-score in experiment [20] was 0.716 (inactive). The compound further registered a composite z-score in experiment [2] of 0.394.
`C=C(C(=O)CC[C@@H](OC(=O)c1cccnc1)c1ccc(CO)o1)C(C)C`: the z-score is -0.766 (inactive) in [1]; 1.42 (inactive) in [3]; 0.0559 (inactive) in experiment [4]; 0.375 (inactive) in experiment [5]; 0.209 (inactive) in [6]; -0.211 in experiment [7]. The z-score is 1.22 (inactive) in experiment [8]; -0.133 (inactive) in experiment [9]; 0.337 in experiment [10]; -0.628 in [11]; 0.153 in [12]; -0.545 in experiment [13]. Moreover, the z-score is -1.06 in experiment [14]; -0.56 in experiment [15]; -1.3 in [16]; 0.0907 (inactive) in [17]; 0.283 in experiment [18]; 0.48 in experiment [19]. The z-score in experiment [20] was -0.297 (inactive). The composite z-score in experiment [2] turned out to be 0.329.
Take `CC(C)OC(=O)C1=CCC(c2cccc(Cl)c2)O1` (stereo not given): the z-score was 0.504 (inactive) in experiment [1]; 26 (active) in experiment [3]; 6.53 (inactive) in [4]; 0.751 (inactive) in experiment [5]; 0.296 (inactive) in [6]; 1.8 in experiment [7]. Besides, the z-score is -3.89 (inactive) in [8]; -2.1 (inactive) in experiment [9]; -4.96 in experiment [10]; -1.14 in experiment [11]; 0.102 in experiment [12]; -0.582 in experiment [13]. Moreover, the z-score in [14] was -1.57; in experiment [15] it was -1.58; in [16] it was -0.231; in experiment [17], -0.076 (inactive); in experiment [18], 0.923; in experiment [19], -1.99. Moreover, the z-score in experiment [20] was 1.09 (inactive). In experiment [2], this compound gave a composite z-score of -0.142.
As for `NC(=O)[C@]1(Cc2ccccc2)N=C(c2ccc(OCCCO)cc2)O[C@@H]1c1ccccc1`, the z-score in experiment [1] is -0.465 (inactive); in [3] it was 26.5 (active); in [4] it was 15.6 (active); in experiment [5], 0.531 (inactive); in [6] it was 2.19 (inactive); in experiment [7] it was -0.0349. In addition, the z-score was -0.273 (inactive) in experiment [8]; -0.228 (inactive) in experiment [9]; 0.575 in [10]; -0.399 in [11]; 0.879 in [12]; -0.603 in [13]. The z-score was -0.598 in [14]; -1.94 in [15]; -1.43 in experiment [16]; -0.517 (inactive) in [17]; -0.775 in experiment [18]; 1.18 in experiment [19]. Besides, the z-score in experiment [20] was -0.784 (inactive). The same compound gave a composite z-score in experiment [2] of 0.351.
Take `Cc1ccc(F)cc1S(=O)(=O)N[C@@H]1CCN(Cc2ccc(C(F)(F)F)cc2)C1`: the z-score in experiment [1] is -5.36 (inactive); in [3] it was 4.85 (inactive); in [4], 1.15 (inactive); in experiment [5], 0.129 (inactive); in [6], 0.624 (inactive); in [7], -0.147. Besides, the z-score in experiment [8] was -0.344 (inactive); in experiment [9] it was -1.19 (inactive); in [10], -2; in [11], -0.455; in experiment [12] it was -1.68; in experiment [13], -1.82. Besides, the z-score is -2.4 in [14]; -2.09 in [15]; -3.18 in experiment [16]; -0.332 (inactive) in [17]; -0.615 in [18]; -1.75 in [19]. The z-score in experiment [20] was -0.196 (inactive). In experiment [2], this compound displayed a composite z-score of -0.152.
As for `O=C1OCC=C[C@H]2OC34C=CCN(c5ccc(Cl)cc5)C(=O)[C@H]3N(CCCO)C(=O)[C@@H]4[C@@H]12` (stereo not given in full), the z-score was 0.657 (inactive) in experiment [1]; 0.204 (inactive) in [3]; -0.531 (inactive) in experiment [4]; -0.172 (inactive) in [5]; -1.41 (inactive) in experiment [6]; 0.808 in [7]. Further, the z-score was 0.846 (inactive) in [8]; -0.895 (inactive) in experiment [9]; 2.6 in [10]; -0.0108 in [11]; 1.46 in [12]; -0.722 in experiment [13]. Also, the z-score is 0.237 in [14]; -0.802 in experiment [15]; -0.545 in [16]; 0.978 (inactive) in experiment [17]; -0.454 in [18]; 0.856 in experiment [19]. Moreover, the z-score in experiment [20] was -0.875 (inactive). The same compound gave a composite z-score in experiment [2] of -0.128.
As to `C=CCOC(=O)[C@@H]1[C@H]2C(=O)O[C@H](c3ccccc3)[C@H](c3ccccc3)N2[C@H](c2ccc(OCCOC(=O)[C@H]3C[C@H]4C(=O)N[C@@H](CCCC[N+](C)(C)C)C(=O)N4[C@H]3c3cccc(OCCO)c3)cc2)[C@@]12C(=O)Nc1ccc(I)cc12`, the z-score is -0.398 (inactive) in experiment [1]; 7.62 (inactive) in experiment [3]; 2.35 (inactive) in [4]; 1.59 (inactive) in experiment [5]; 1.28 (inactive) in [6]; 0.0621 in experiment [7]. Besides, the z-score in experiment [8] is 1.68 (inactive); in experiment [9] it was 0.615 (inactive); in experiment [10] it was 1.33; in [11] it was -0.299; in [12], 0.194; in [13], -0.872. The z-score in experiment [14] was -0.135; in experiment [15], 0.437; in [16], -0.984; in [17], 1.07 (inactive); in [18], -0.742; in experiment [19] it was -1.24. Further, the z-score in experiment [20] is -0.166 (inactive). The compound also registered a composite z-score in experiment [2] of 0.173.
